Measured values taken from PubChem BioAssay AID623994 (NMMLSC, 2012).
Entries with a potency or affinity are not part of this list. Activity calls are given as the source filed them.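 Rule for the calls: active = compounds whose fitted concentration for half the maximal dye retention is below 100 µM; inactive = the rest.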

These molecules were tested against Multidrug resistance protein CDR2 (Candida albicans (strain SC5314 / ATCC MYA-2876)) (UniProt P78595) (assay: CaCDR2 efflux pump inhibitors in yeast, dose response, S. cerevisiae AD1-8u, singleplex, Cherry Pick2 set (AID 623994)). Conditions: S. cerevisiae AD1-8u expressing CaCDR2, Nile Red efflux; series mostly up to 100 µM.
Chain of Multidrug resistance protein CDR2 (Candida albicans (strain SC5314 / ATCC MYA-2876)) (P78595 whole entry, looked up): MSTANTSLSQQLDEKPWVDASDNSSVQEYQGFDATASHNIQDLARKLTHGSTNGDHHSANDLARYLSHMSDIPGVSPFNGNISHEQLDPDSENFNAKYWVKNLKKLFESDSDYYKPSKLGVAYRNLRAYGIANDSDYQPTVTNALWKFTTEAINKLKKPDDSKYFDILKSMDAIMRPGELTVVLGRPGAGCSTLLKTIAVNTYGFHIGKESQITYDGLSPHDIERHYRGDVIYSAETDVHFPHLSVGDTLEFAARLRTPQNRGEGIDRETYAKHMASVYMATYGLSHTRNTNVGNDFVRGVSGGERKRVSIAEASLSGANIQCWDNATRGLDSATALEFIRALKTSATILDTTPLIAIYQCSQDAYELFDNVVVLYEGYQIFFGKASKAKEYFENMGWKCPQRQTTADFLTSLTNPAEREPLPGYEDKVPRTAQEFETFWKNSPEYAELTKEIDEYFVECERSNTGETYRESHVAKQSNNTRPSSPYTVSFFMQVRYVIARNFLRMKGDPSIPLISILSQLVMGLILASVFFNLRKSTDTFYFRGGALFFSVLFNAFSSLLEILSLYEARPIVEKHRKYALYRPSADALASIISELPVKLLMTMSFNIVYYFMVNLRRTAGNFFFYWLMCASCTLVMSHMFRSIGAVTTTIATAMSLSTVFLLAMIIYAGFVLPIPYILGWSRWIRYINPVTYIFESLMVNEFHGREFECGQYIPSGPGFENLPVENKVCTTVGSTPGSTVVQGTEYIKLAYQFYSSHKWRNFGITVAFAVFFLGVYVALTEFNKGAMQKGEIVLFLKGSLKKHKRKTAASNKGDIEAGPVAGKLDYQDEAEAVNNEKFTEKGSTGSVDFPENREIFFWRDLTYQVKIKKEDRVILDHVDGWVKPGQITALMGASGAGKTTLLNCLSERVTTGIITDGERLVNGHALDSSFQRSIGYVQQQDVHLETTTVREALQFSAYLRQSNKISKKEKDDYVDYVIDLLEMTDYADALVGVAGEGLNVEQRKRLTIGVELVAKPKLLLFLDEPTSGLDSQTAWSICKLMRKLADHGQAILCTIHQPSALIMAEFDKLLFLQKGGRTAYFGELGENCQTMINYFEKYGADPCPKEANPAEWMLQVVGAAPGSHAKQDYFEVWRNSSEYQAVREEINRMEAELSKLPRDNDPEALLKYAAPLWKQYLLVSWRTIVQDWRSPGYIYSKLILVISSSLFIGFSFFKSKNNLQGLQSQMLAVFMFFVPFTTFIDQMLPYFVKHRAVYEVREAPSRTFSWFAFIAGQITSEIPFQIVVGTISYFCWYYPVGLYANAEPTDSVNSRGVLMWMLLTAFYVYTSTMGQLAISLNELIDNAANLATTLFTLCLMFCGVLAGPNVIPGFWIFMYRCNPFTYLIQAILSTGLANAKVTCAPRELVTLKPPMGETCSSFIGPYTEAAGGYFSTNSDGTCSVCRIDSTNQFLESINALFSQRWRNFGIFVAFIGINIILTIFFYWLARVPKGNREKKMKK

outcome, inactive:
CCCCCc1cc(=O)oc2c(C(CCN3CCCC(C)C3)c3ccc(N(C)C)cc3)c(OC)cc(OC)c12 (centres undefined)
O=C(CSc1nnc(Cc2cccs2)n1Cc1ccco1)Nc1ccc(Br)cc1
O=C(/C=C/c1cccs1)N1CCC2(CC1)Oc1ccc(F)cc1C(=O)C21CC(c2ccccc2)=NO1 (centres undefined)
NS(=O)(=O)c1ccc(N2N=C(c3ccccc3)CC2c2cccc(Br)c2)cc1 (centres undefined)
COc1cc(OC)c2ccc(=O)oc2c1C(CCN1CCCC(C)C1)c1ccc(N(C)C)cc1 (centres undefined)
CCCCN1Cc2cc(C(=O)c3cc(F)ccc3O)cnc2NC1=O
OCCN1CCN(CC/C=C2/c3ccccc3Sc3ccc(C(F)(F)F)cc32)CC1
CCO[C@@H]1OC(C(=O)Nc2ccccc2)=C[C@H](c2ccc(Br)cc2)[C@H]1CCCO
Cc1cc(C(=O)NC2CC(C)(C)Cc3c2cnn3-c2ccc(F)cc2)no1 (centres undefined)
COc1ccc(C2CC(c3cccc(OC)c3)=NN2c2ccc(S(N)(=O)=O)cc2)cc1 (centres undefined)
O=C(C[n+]1cc(-c2ccccc2)n2c1CCC2)N1c2ccccc2Sc2ccccc21
NC1=NC[C@H](Cc2ccc(O)cc2)N1CCc1cc(C(F)(F)F)cc(C(F)(F)F)c1
O=C(C1CCCN(c2ncnc3c2nc2n3CCCCC2)C1)N1CCN(c2ccccc2F)CC1 (centres undefined)
Cc1ccc(O)c(C(=O)c2cnc3c(c2)CN(CCC(C)C)C(=O)N3)c1
N#CC(C(=O)NCc1ccccc1)c1nc2ccccc2nc1N1CCCC1 (centres undefined)
CC(C)C(=O)N1CCC2(CC1)Oc1ccc(F)cc1C(=O)C21CC(c2ccccc2)=NO1 (centres undefined)
CCOc1cccc2sc(NC(=O)c3ccc(Br)s3)nc12
CCC(Cc1ccccc1)OC(=O)c1ccccc1C(=O)O (centres undefined)
O=C(c1ccoc1)N1CCC2(CC1)Oc1ccc(F)cc1C(=O)C21CC(c2ccc(Cl)cc2)=NO1 (centres undefined)
O=C(Nc1ccccc1)C1=C[C@@H](c2ccc(C(F)(F)F)cc2)C[C@@H](OCCCCO)O1
COc1cc(OC)c2c(-c3ccccc3)cc(=O)oc2c1C(CCN1CCCC(C)C1)c1ccc(N(C)C)cc1 (centres undefined)
Cc1ccc(CNC(=O)C2CCC(CNc3nc(=S)[nH]c4ccccc34)CC2)cc1 (centres undefined)
O=C(C1CCCN(c2ncnc3c2nc2n3CCCCC2)C1)N1CCN(c2ccccc2)CC1 (centres undefined)
Cc1ccc(N2CCN(C(=O)C3CCCN(c4ncnc5c4nc4n5CCCCC4)C3)CC2)c(C)c1 (centres undefined)
Cc1ccc(-c2c[n+](CC(=O)N3c4ccccc4Sc4ccccc43)c3n2CCC3)cc1
COc1ncccc1C(=O)NC1CCCc2c1cnn2-c1cc(C)cc(C)c1 (centres undefined)
O=C(C1CCC(CNc2nc(=S)[nH]c3ccccc23)CC1)N1CCN(c2ccc(F)cc2)CC1 (centres undefined)
Cc1ccc(C2CC(c3ccccc3)=NN2c2ccc(S(N)(=O)=O)cc2)cc1 (centres undefined)
COc1ccccc1C(=O)OCCc1ccccc1
